# Screens deposited in PubChem by Broad Institute.
# aSyn UTR act: Activators via SNCA 5'UTR binding, MLPCN; alpha-synuclein 5'UTR reporter, activators screen; activity score, % (tested at 7.5 µM), hits read low; 300,000 tested, 7.1% active; AID 1814; in the data active = activity score below about -60%
# Numbers without * were called inactive. These entries were drawn from the full list.
SMILES,aSyn UTR act
O=C(/C=C/c1cccs1)Nc1cccc(NC(=O)/C=C/c2cccs2)n1,-181*
O=C(COC(=O)c1ccccc1[N+](=O)[O-])c1ccc(C2CCCCC2)cc1,-76*
CCCS(=O)(=O)NCc1cn2c(C)csc2n1,-112*
CC(Sc1nnc(NC2CCCCC2)s1)C(=O)Nc1ccc2c(c1)C(=O)c1ccccc1C2=O (stereo not drawn),-79*
CCOC(=O)c1ccc(NC(=O)c2n[nH]c(=O)c3ccccc23)cc1,-90*
CCn1c(SCC(=O)c2cc(C)n(CC3CCCO3)c2C)nc2ccccc21 (stereo not drawn),-119*
CC(C)(C)OC(=O)N/N=C\C=C\c1ccc2c(c1)OCO2,-197*
Cc1ccc(NC(=O)c2cccc(OC(F)F)c2)c(OC(F)F)c1,-71*
O=C(N/N=C1/CC2C=CCC12)c1ccco1 (stereo not drawn),-66*
C(=C\c1cc(/C=C/c2ccccc2)ncn1)/c1ccccc1,-145*
COc1cccc2cc(-c3cn4ccc(C)cc4n3)c(=O)oc12,-88*
Cc1cc(NC(=O)c2oc3ccccc3c2C)ccc1-n1cnnn1,-124*
Cc1cccc(Nc2n[nH]c(C)c2[N+](=O)[O-])c1,-140*
Cc1cc(C)c(C(=O)/C=C/c2ccc(C(C)C)cc2)c(=O)[nH]1,-91*
COc1ccc2c(c1)oc(=O)c1cc(OC)ccc12,-182*
Cn1ncc([N+](=O)[O-])c1C(=O)Nc1ccc(C2CCCCC2)cc1,-136*
Cc1cc(/C=C2\SC(=S)NC2=O)c(C)n1-c1ccccc1,-163*
COc1cccc2sc(N(CCCN(C)C)C(=O)c3ccc(S(=O)(=O)N4CCc5ccccc5C4)cc3)nc12,94
O=C(NCCc1c[nH]c2ccccc12)c1ccc2c(c1)OCO2,-142*
Cn1c(=O)n(/N=C/c2ccccc2)c2ccccc21,-107*
COc1ccc2c(=O)c3c(=O)n(-c4ccccc4)c(-c4ccc(C)cc4)nc3oc2c1,-79*
CC(C)c1ccc(/C=C2\SC(=O)N(CC(=O)NC3CCS(=O)(=O)C3)C2=O)cc1 (stereo not drawn),-90*
CC(C)(C)c1csc(NC(=O)Nc2ccccc2)n1,-141*
CC(CCc1ccccc1)NC(=O)C(=O)Nc1ccccc1 (stereo not drawn),-149*
O=C(c1ccccc1Br)N1CCCC(c2nc(-c3cccs3)no2)C1 (stereo not drawn),-63*
SMILES,aSyn UTR act
CCN(CC)C(NC(=O)c1ccccc1)C(=O)c1ccccc1 (stereo not drawn),-69*
O=C(c1ccc(Cl)s1)N1CCc2ccccc21,-195*
Cc1ccccc1C(=O)Nc1ccc(Br)cn1,-77*
O=C(Nc1ccc(Cl)cc1Cl)C1=Cc2ccccc2OC1,-192*
CCC(=O)Nc1cccc(NC(=S)NC(=O)c2ccccc2C)c1,-113*
CCC(=O)Nc1ccc2nc(C3CC3)n(Cc3ccc(C(C)(C)C)cc3)c(=O)c2c1,-150*
COc1ccc(/C=N/NC(=O)c2ccoc2C)cc1OC,-73*
C=CCN=c1scc(C)n1/N=C/c1ccc(O)c(O)c1,-156*
c1cncc(-c2csc(NCc3ccco3)n2)c1,-92*
Cc1occc1C(=O)OCC(=O)Nc1ccc(F)cc1,-62*
CC1=CN2C(=N)/C(=C/c3ccco3)C(=O)N=C2S1,-219*
Cc1csc(NC(=O)c2cc3c(s2)CCCCC3)n1,92
Brc1ccc(-c2ncc3ccccn23)cc1,-130*
O=C(c1ccc(F)cc1)N1CCC(c2ccccc2)C1 (stereo not drawn),-84*
CCOC(=O)c1sc(NC(=S)NC(=O)C2CC2)cc1C,-85*
CC(C)c1ccc2c(c1)C(N1CCNCC1)Cc1ccc(F)cc1S2 (stereo not drawn),75
CCCCNC(=O)/C=C/c1cccs1,-86*
C=CCOc1cccc(/C=C/c2nc3ccccc3c(=O)[nH]2)c1,-182*
Cc1cnc(C(=O)Nc2ccc(F)c(F)c2)cn1,-133*
C=CCNC(=S)NC(=O)c1oc2ccccc2c1C,-155*
CCCc1cc(C(=O)Nc2ccc(CC)cc2)no1,-169*
Cc1ccc(N=Nc2c(N)n[nH]c2N)cc1,-93*
CCOc1ccc(N/C=C\C(=O)c2ccc3c(c2)OCO3)cc1,-89*
CCc1ccc(C(=O)Nn2cnc3ccccc3c2=O)cc1,-150*
O=c1[nH]cccc1-c1nc2ccccc2[nH]1,-132*
SMILES,aSyn UTR act
CC(C)c1ccc(NC(=S)NNC(=O)c2cccs2)cc1,-95*
C=CCn1c(C)nc2c(sc3nc4c(cc32)COC(C)(C)C4)c1=O,-130*
COc1cccc(C(=O)Cn2c(=N)n(C)c3ccccc32)c1,86
O=C(N/N=C/C(Cl)=C/c1ccccc1)c1ccco1,-158*
C/C(=N\Nc1nc(C)cc(-c2ccccc2)n1)c1cccc(N)c1,-64*
Cc1ccc(C(=O)OCC(=O)N2CCc3ccccc32)cc1,-70*
Cc1ccc(-n2c(=S)[nH]c3c(oc4ccccc43)c2=O)cc1,-100*
Cc1ccc(C(=O)c2cc([N+](=O)[O-])ccc2N2CCCCC2)c(C)c1,69
CCN1/C(=C/C=C/c2oc3ccc(-c4ccccc4)cc3[n+]2CC)Oc2ccc(-c3ccccc3)cc21,140
COc1ccc(C(=O)NNC(=S)Nc2ccccc2)cc1,-207*
O=C(NC1CCCC1)c1cc(-c2cccc(Cl)c2)on1,-186*
O=C(CCCc1ccccc1)N1CCc2ccccc21,-117*
COc1ccc(Nc2oc(COc3ccc(OC)cc3)nc2C#N)cc1,78
Fc1ccccc1CSc1nnc(-c2cccs2)o1,-128*
O=C(CSc1ncnc2c1cnn2-c1ccccc1)NC1CCCC1,-64*
Cc1cc(C(=O)CSc2nc3ccccc3c(=O)[nH]2)c(C)n1CC1CCCO1 (stereo not drawn),-115*
Cc1ccc(C)c(NC(=S)c2ccccn2)c1,-114*
COC(=O)c1c(C)[nH]c(C(=O)OCc2ccc(F)cc2)c1C,-189*
CCC(C)NC(=O)Nc1ccc(Br)cc1 (stereo not drawn),-73*
O=S(=O)(NCc1cn2ccccc2n1)c1cccs1,-64*
COc1cccc2cc(-c3ccccc3)c(=O)oc12,-113*
CCOC(=O)CCSc1nc(C)c2cc(C)ccc2n1,-87*
CCCCC(=O)Nc1ccc2c(c1)nc1n2CCSC1,-84*
COc1ccc2[nH]c(=O)c(CNc3ccccc3)cc2c1,-167*
COc1ccc(OCCCSc2ncccn2)cc1,-168*
SMILES,aSyn UTR act
CCOC(=O)c1cccnc1SCC(=O)Nc1ccc(C)cc1,-64*
COCCCNC(=O)/C=C1\Sc2ccccc2N(Cc2ccccc2F)C1=O,-94*
c1ccc2c(C3=NNC(=NC4CCCCC4)SC3)c[nH]c2c1,-140*
CC(C)COc1ccc(C(=O)Nc2ccc(NC(=O)c3ccco3)c(Cl)c2)cc1,-149*
c1ccc(Cc2cc(-c3ccccc3)on2)cc1,-130*
CCc1ccc(NC(=O)NCCCN2CCCC2=O)cc1,-65*
CCCCc1ccc(-c2ccc(C)cc2O)nc1,84
Cn1c(C(=O)NC2CCCCC2)cc2c(=O)n3ccccc3nc21,-134*
COc1cccc(/C=N/NC(=O)c2cc(-c3cccn3C)n[nH]2)c1O,95
